“And” between values parts separate entries of the source, which are not always exact repeats. Equal values may be shown once. Where a name gives a salt, the structure may show the parent alone. ± gives the standard deviation of the averaged measurements.

For experiment [1], the system named is Neuro-2a. As to the kind of experiment: neurite formation score, plate-normalized to DMSO control mean 5.04 (score (0-8 scale)); higher = more or longer neurites. Particulars: 1 µM. How it is done:
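Neuro-2a mouse neuroblastoma cells in PLL-coated 96-well plates were pre-treated for 1 h in DMEM(+) with each kinase inhibitor at 1 µM, then switched to serum-free DMEM(-) with inhibitor to induce neurite outgrowth and fixed about 2-3 h later. Three blinded observers scored neurite formation from 0 (no neurites) to 8 (long neurites on almost all cells).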

In experiment [2] the test system is Neuro-2a. Described as above. The settings on record: 0.1 µM. How it is done: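 Neuro-2a mouse neuroblastoma cells in PLL-coated 96-well plates were pre-treated for 1 h in DMEM(+) with each kinase inhibitor at 0.1 µM, then switched to serum-free DMEM(-) with inhibitor to induce neurite outgrowth and fixed about 2-3 h later. Three blinded observers scored neurite formation from 0 (no neurites) to 8 (long neurites on almost all cells).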

`O=C(Nc1cccc(Nc2ncc(Br)c(NCCc3cnc[nH]3)n2)c1)N1CCCC1` showed a neurite formation score in experiment [1] of 3.91.
Compound `O=C(Nc1ccc2[nH]nc(-c3ccncc3)c2c1)[C@@H]1CCN(CC(=O)N2CCN(c3ccc(-c4ncccn4)cc3)CC2)C1` showed a neurite formation score in experiment [1] of 3.8.
Consider `CS(=O)(=O)N1CCC(NC(=O)c2[nH]ncc2NC(=O)c2c(Cl)cccc2Cl)CC1`, for which the neurite formation score in experiment [1] was 4.47.
For the compound `COc1cc2ncnc(Nc3ccc(O)c(Br)c3)c2cc1OC`, in experiment [1], the neurite formation score was found to be 4.47.
Same read-out and setting: the figure for `CN1CCN(C2CCN(C(=O)Nc3cc(Oc4ccc(NC(=O)C5(C(=O)Nc6ccc(F)cc6)CC5)c(F)c4)ccn3)CC2)CC1` [Golvatinib (E7050)] is 4.14; for `Cc1c[nH]c(/C=C2\C(=O)Nc3ccccc32)c1CCC(=O)O` it is 6.02.
Still for that read-out and setting: under `Cn1cc(-c2ccc3nnc(Sc4ccc5ncccc5c4)n3n2)cn1` stands 4.24; under `Cn1sc(=O)n(Cc2ccccc2)c1=O`, 2.96.
`Nc1nc(NCCNc2ncc(-n3ccnc3)c(-c3ccc(Cl)cc3Cl)n2)ccc1[N+](=O)[O-]`: the neurite formation score in experiment [1] turned out to be 5.29.
Same read-out and setting: under `Cc1cc(O)c2c(c1)C(=O)c1cccc(O)c1C2=O` [Chrysophanol] stands 4.8.
The same measure, in the same setting: the figure for `Oc1ccc2ccccc2c1SSc1c(O)ccc2ccccc12` is 3.88.
As for `Cc1ccc2nc(NCCN)c3ncc(C)n3c2c1`, the neurite formation score in experiment [1] is 4.47 and 4.14.
Regarding `Cc1ccc(S(=O)(=O)/C=C/C#N)cc1`, the neurite formation score in experiment [1] is 5.14.
In turn, `CC(C)NC[C@@H](C(=O)N1CCN(c2ncnc3c2[C@H](C)C[C@H]3O)CC1)c1ccc(Cl)cc1` showed a neurite formation score in experiment [1] of 4.24.
The same measure, in the same setting: the figure for `CC(C)[C@H](CO)Nc1nc(Nc2cccc(Cl)c2)c2ncn(C(C)C)c2n1` [Purvalanol A] is 3.54; for `O=C(Nc1ccc(CN2CCOCC2)cc1)c1ccc(-c2cccc(Cl)c2)o1` it is 4.9; for `C=CC(=O)Nc1ccc2ncnc(Nc3ccc(OCc4cccc(F)c4)c(Cl)c3)c2c1` it is 4.24.
On the same count and under the same terms, the figure for `O=S(=O)(c1cccc2c(O)nccc12)N1CCCNCC1` [Hydroxyfasudil hydrochloride] is 3.8.
`COc1cc(C(=O)NC2CCN(C)CC2)c(F)cc1Nc1ncc2c(n1)N(C1CCCC1)CC(F)(F)C(=O)N2C` yielded a neurite formation score in experiment [1] of 5.54.
The same measure, in the same setting: the figure for `NC(=O)c1ccc2nc(-c3ccc(Oc4ccc(Cl)cc4)cc3)[nH]c2c1` is 4.63; for `CN(C)CCSSCCNC(=O)C1CCN(C(=O)CSc2ccc(Cl)cc2)CC1` it is 3.63; for `CCn1c(=O)c(-c2ccc(-c3cncs3)cc2Cl)cc2cnc(Nc3ccc(N4CCN(C)CC4)cc3)nc21` it is 4.96.
On the same count and under the same terms, the figure for `c1ccc2c(-c3cnn4cc(-c5ccc(N6CCNCC6)cc5)cnc34)ccnc2c1` is 5.14 and 4.47.
The same measure, in the same setting: the figure for `O=c1ncn2nc(Sc3ccc(F)cc3F)ccc2c1-c1c(Cl)cccc1Cl` is 4.29.
As for `Cc1cc(Nc2nc(N[C@@H](C)c3ncc(F)cn3)ncc2Cl)[nH]n1`, in experiment [1], the neurite formation score was found to be 3.8.
Same read-out and setting: the figure for `O=c1cc(-c2cccc3c2Sc2ccccc2S3)oc(N2CCOCC2)c1` is 3.69; for `c1nc2c(NC3CCCCC3)nc(Nc3ccc(N4CCOCC4)cc3)nc2[nH]1` [Reversine] it is 5.02; for `NC(=O)c1cnc(N[C@@H]2CCCC[C@@H]2N)nc1Nc1cccc(-n2nccn2)c1` it is 4.36.
On the same count and under the same terms, the figure for `C#Cc1cccc(Nc2ncnc3cc4c(cc23)OCCOCCOCCO4)c1` [Icotinib] is 4.8.
The same measure, in the same setting: the figure for `CNC(=O)c1ccccc1Nc1nc(Nc2ccc(N3CCOCC3)cc2OC)ncc1Cl` is 4.29; for `COc1cc(CCc2cc(NC(=O)c3ccc(N4CC(C)NC(C)C4)cc3)n[nH]2)cc(OC)c1` (configuration not stated) it is 3.9; for `Cc1ccc([N+](=O)[O-])cc1S(=O)(=O)N(C)/N=C/c1cnc2ccc(Br)cn12` it is 4.54.
Regarding `COc1ccc(-c2ccc3c(N4CCOC[C@@H]4C)nc(N4CCOC[C@@H]4C)nc3n2)cc1CO`, in experiment [1], the neurite formation score came out at 4.57.
`COc1cc(Nc2c(C#N)cnc3cc(OCCCN4CCN(C)CC4)c(OC)cc23)c(Cl)cc1Cl` [Bosutinib (SKI-606)] came in with a neurite formation score in experiment [1] of 4.57.
In the case of `C[C@H]1[C@H](C)CC[C@]2(C(=O)O)CC[C@]3(C)C(=CC[C@@H]4[C@@]5(C)C[C@@H](O)[C@H](O)[C@@](C)(CO)[C@@H]5CC[C@]43C)[C@H]12` [Asiatic acid], the neurite formation score in experiment [1] is 4.21.
Still for that read-out and setting: under `Cc1c(CN2CCN(C(=O)[C@H](C)O)CC2)sc2c(N3CCOCC3)nc(-c3cnc(N)nc3)nc12` stands 4.21.
Compound `O=C1Nc2ccc(I)cc2/C1=C/c1cc(Br)c(O)c(Br)c1` registered a neurite formation score in experiment [1] of 3.29.
The same measure, in the same setting: under `COc1cc(N2CCC(N(C)C)CC2)ccc1Nc1ncc(Cl)c(Nc2ccccc2P(C)(C)=O)n1` stands 4.57; under `O=C1NC(=O)/C(=C/c2cccc(C(F)(F)F)c2)S1`, 4.36.
Turning to `CN(C)C/C=C/C(=O)Nc1cc2c(Nc3ccc(F)c(Cl)c3)ncnc2cc1O[C@H]1CCOC1` [Afatinib (BIBW2992)], the results for the neurite formation score in experiment [1] and in experiment [2] were 3.57 and 4.54, respectively.
As for `CCc1cncnc1N1CCN(Cc2nc3ccc(C(F)(F)F)cc3[nH]2)CC1`, the neurite formation score is 4.54 in experiment [1] and 4.42 in experiment [2].
On the same counts, the results for `CNC(=O)CN1CCC(Oc2cc3c(Nc4cccc(Cl)c4F)ncnc3cc2OC)CC1` [AZD8931 (Sapitinib)] are 4.29 and 4.25.
On the same counts, the results for `Cc1cnc(Nc2ccc(N3CCN(C)CC3)cc2)nc1Nc1cccc(S(=O)(=O)NC(C)(C)C)c1` are 2.36 and 2.58.
As for `O=C(NCc1ccccc1)c1csc(Nc2ccncn2)n1` [Thiazovivin], the neurite formation score was 4.57 in experiment [1] and 4.88 in experiment [2].
In the case of `Cc1c(NC(=O)OC[C@@H]2COCCN2)cn2ncnc(Nc3ccc4c(cnn4Cc4cccc(F)c4)c3)c12`, the neurite formation score in experiment [1] stood at 2.91; in experiment [2] it was 3.71.
With `COc1cc2nccc(Oc3ccc(NC(=O)C4(C(=O)Nc5ccc(F)cc5)CC4)cc3)c2cc1OC`, the results for the neurite formation score in experiment [1] and in experiment [2] were 3.57 and 4.38, respectively.
Taken in the same sequence, the figures for `COc1cc(-c2cc(-c3ccc(N4CCNCC4)cc3)cnc2C)cc(OC)c1OC` were 4.47 and 5.09.
As for `CN(c1ncccc1CNc1nc(Nc2ccc3c(c2)CC(=O)N3)ncc1C(F)(F)F)S(C)(=O)=O`, the neurite formation score in experiment [1] is 1.57 and 4.24; in experiment [2], 3.54 and 4.88.
Turning to `COc1cc2c(Oc3ccc(NC(=O)C4(C(=O)Nc5ccc(F)cc5)CC4)cc3F)ccnc2cc1OCCCN1CCOCC1`, the figures for the neurite formation score in experiment [1] and in experiment [2] were 3.24 and 3.38, respectively.
On the same counts, the results for `O=C(Cc1ccc(-c2ccc(OCCN3CCOCC3)cc2)cn1)NCc1ccccc1` [KX2-391 dihydrochloride] are 0.692 and 0.584.
On the same counts, the results for `Cc1cc2c(F)c(Oc3ncnn4cc(OC[C@@H](C)OC(=O)[C@H](C)N)c(C)c34)ccc2[nH]1` are 3.57 and 4.04.
As for `CC1=CC(=O)C(C(C)C)=C/C1=N/OC(=O)c1ccccc1C` [Poloxin], the values for the neurite formation score in experiment [1] and in experiment [2] were 4.02 and 5.25, respectively.
On the same counts, the results for `COc1cc2nccc(Oc3ccc(NC(=O)NC4CC4)c(Cl)c3)c2cc1C(N)=O` [Lenvatinib (E7080)] are 4.57 and 4.38.
Taken in the same sequence, the figures for `C[C@H](Nc1ncnc2nc[nH]c12)c1cc2cccc(Cl)c2c(=O)n1-c1ccccc1` were 2.91 and 5.04.
Take `CCn1nnc2c(N3CCOCC3)nc(-c3ccc(NC(=O)Nc4ccc(C(=O)N5CCN(C)CC5)cc4)cc3)nc21`: the neurite formation score was determined as 3.14 in experiment [1] and 4.76 in experiment [2].
Turning to `Cn1cc(/C=C2\C(=O)Nc3cccnc32)c2ccccc21`, the neurite formation score was 4.54 in experiment [1] and 4.08 in experiment [2].
On to `CS(=O)(=O)N1CCN(Cc2cc3nc(-c4cccc5[nH]ncc45)nc(N4CCOCC4)c3s2)CC1`, for which the figures for the neurite formation score in experiment [1] and in experiment [2] were 4.24 and 5.21, respectively.
As for `CS(=O)(=O)c1ccc(-c2cnc(N)c(C(=O)Nc3ccccc3)n2)cc1`, the figures for the neurite formation score in experiment [1] and in experiment [2] were 4.24 and 3.04, respectively.
On the same counts, the results for `Nc1cccc(-c2cc3c(Oc4cccc(O)c4)ncnc3[nH]2)c1` are 1.88 and 3.75.
`O=C(Nc1nc2cccc(-c3ccc(CN4CCS(=O)(=O)CC4)cc3)n2n1)C1CC1`: the neurite formation score in experiment [1] was 4.88 ± 0.58; in experiment [2], 5 ± 0.35.
Taken in the same sequence, the figures for `Nc1nc(Nc2ccc3c(c2)CCC(N2CCCC2)CC3)nn1-c1cc2c(nn1)-c1ccccc1CCC2` (configuration not stated) were 4.24 and 4.54.
Taken in the same sequence, the figures for `N[C@@H]1CCCN(c2c(/C=C3\SC(=O)NC3=O)cccc2-c2ccccc2)C1` were 5.36 and 5.25.
On the same counts, the results for `CCCS(=O)(=O)Nc1ccc(F)c(C(=O)c2c[nH]c3ncc(Cl)cc23)c1F` are 2.91 and 4.38.
Consider `CN1CCN(c2ccc(Nc3cc(-c4cccc(-n5ccc6cc(C7CC7)cc(F)c6c5=O)c4CO)cn(C)c3=O)nc2)CC1`, for which the neurite formation score in experiment [1] is 5.63; in experiment [2] it was 4.58.
`CN(C)c1nc2c(Br)c(Br)c(Br)c(Br)c2[nH]1`: the neurite formation score was found to be 5.02 in experiment [1] and 5.25 in experiment [2].
Taken in the same sequence, the figures for `N#Cc1ccc2[nH]c(O)c(-c3ccc(CN4CCOCC4)cn3)c2c1` were 4.54 and 4.08.
Take `O=C(NCCCNc1nc(Nc2cccc(CN3CCOCC3)c2)ncc1C1CC1)C1CCC1`: the neurite formation score stood at 5.02 in experiment [1] and 5.25 in experiment [2].
On the same counts, the results for `CNC(=O)c1cc(COc2nnc(Nc3ccc(Cl)cc3)c3ccoc23)ccn1` [Telatinib (BAY 57-9352)] are 4.96 and 4.92.
On the same counts, the results for `COc1cc2ncnc(Oc3cccc(NC(=O)Nc4cc(C(C)(C)C(F)(F)F)on4)c3)c2cc1OC` are 5.24 and 4.71.
Consider `O=C(Nc1cccc(Cl)c1)Nc1ncc(CCNc2ncnc3ccsc23)s1` [SNS-314 Mesylate], for which the neurite formation score was found to be 4.69 in experiment [1] and 4.58 in experiment [2].
`C[C@H]1Oc2cc(cnc2N)-c2c(nn(C)c2C#N)CN(C)C(=O)c2ccc(F)cc21`: the neurite formation score in experiment [1] is 4.21; in experiment [2], 5.08.
On the same counts, the results for `CCCCCCCCCCCC(=O)OCC(CO)OC(=O)CCCCCCCCCCC` (configuration not stated) [1,2-Dilauroyl-sn-glycerol] are 4.54 and 5.08.
On the same counts, the results for `CCn1c2ccccc2c2cc(Nc3ccnc(NCCCN4CCOCC4)n3)ccc21` are 3.54 and 3.42.
On the same counts, the results for `CO[C@H]1C[C@@H]2CC[C@@H](C)[C@@](O)(O2)C(=O)C(=O)N2CCCC[C@H]2C(=O)O[C@H]([C@H](C)C[C@@H]2CC[C@@H](OCCO)[C@H](OC)C2)CC(=O)[C@H](C)/C=C(\C)[C@@H](O)[C@@H](OC)C(=O)[C@H](C)C[C@H](C)/C=C/C=C/C=C/1C` [Everolimus (RAD001)] are 4.57 and 5.54.
Take `OCCn1cc(-c2ccc3c(c2)CC/C3=N\O)c(-c2ccncc2)n1`: the neurite formation score in experiment [1] came out at 3.69; in experiment [2], 4.58.
Consider `NC(=O)c1ncn([C@@H]2O[C@H](CO)[C@@H](O)[C@H]2O)c1N`, for which the neurite formation score worked out at 4.57 in experiment [1] and 5.54 in experiment [2].
Taken in the same sequence, the figures for `CCS(=O)(=O)N1CC(CC#N)(n2cc(-c3ncnc4[nH]ccc34)cn2)C1` were 4.02 and 4.58.
For `CCN(CC)CCCC(C)Nc1ccnc2cc(Cl)ccc12` (configuration not stated) [Chloroquine diphosphate], the neurite formation score stood at 4.96 in experiment [1] and 4.58 in experiment [2].

Values taken from the supplement of paper PMC8047044.
